PubChem BioAssay (NCATS)
Results filed as inconclusive are left out. Activity calls are given as the source filed them. The call rests on the fitted dose curve; in most records, active means well fitted curve in the direction sought with a large enough effect; inconclusive means small, poorly fitted or top-dose-only effect, or another doubt; inactive means no such curve, though single readings can be large; an effect the other way counts as inactive or inconclusive.

tested on: not listed separately; assay: qHTS of pediatric cancer cell lines to identify multiple opportunities for drug repurposing: Confirmatory screen for Saos-2 cells (AID 1347127); conditions: Saos-2 osteosarcoma cell viability; series mostly up to 45.9 µM; activity change, negative = cytotoxic: at the top concentration; further: nearly all actives have a fitted effect of over 60% in size;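 on activity change, negative = cytotoxic: plate controls were DMSO for no effect and bortezomib for full effect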
In short: (§1)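 Cells (500-1,000/well) in growth media were settled 5 h at 37 degrees C, then given compounds for 48 h. Viability was read as CellTiter-Glo luminescence. Primary runs used MIPE at 11 points (0.78 nM-46 µM) and NPC at 8 points (0.59 nM-46 µM); follow-ups used 11 points.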
Potency means the concentration at half of the fitted maximal effect.

Row | Compound | activity change, negative = cytotoxic | Potency | outcome
1 | CN1C[C@H](C(=O)N[C@]2(C)O[C@@]3(O)[C@@H]4CCCN4C(=O)[C@H](Cc4ccccc4)N3C2=O)C[C@@H]2c3cccc4[nH]cc(c34)C[C@H]21 | 9.38% (inactive) | – | –
2 | NCCCNCCSP(=O)(O)O | -1.29% [at 9.58 µM] (inactive) | – | –
3 | C[n+]1cc2c3c(ccc2c2ccc4cc5c(cc4c21)OCO5)OCO3 | – | 1.29 µM (active) | –
4 | C[C@]12C=CC(=O)C=C1CC[C@H]1[C@@H]3C[C@@H](O)[C@](O)(C(=O)CO)[C@@]3(C)C[C@H](O)[C@@]12F | – | 9.27 µM (active) | –
5 | Nc1nc(N)c2nc(-c3ccccc3)c(N)nc2n1 | -11.4% (inactive) | – | –
6 | C[C@]12CC[C@@H]3c4ccc(O)cc4C[C@@H](CCCCCCCCCS(=O)CCCC(F)(F)C(F)(F)F)[C@H]3[C@@H]1CC[C@@H]2O (stereo partly specified) | -19.7% (inactive) | – | –
7 | CN/C(=C\[N+](=O)[O-])NCCSCc1ccc(CN(C)C)o1 | – | – | inactive

tested on: not listed separately; assay: qHTS of pediatric cancer cell lines to identify multiple opportunities for drug repurposing: Confirmatory screen for OHS-50 cells (AID 1347128); conditions: OHS-50 osteosarcoma cells viability; series mostly up to 45.9 µM; activity change, negative = cytotoxic: at the top concentration;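 further: compound exposure lasted 48 h at 37 degrees C; nearly all actives have a fitted effect of over 55% in size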; on activity change, negative = cytotoxic: on the % scale 0 is the no-effect control and ±100 the full control effect
In short: as §1

Row | Compound | activity change, negative = cytotoxic | Potency
8 | CN1C[C@H](C(=O)N[C@]2(C)O[C@@]3(O)[C@@H]4CCCN4C(=O)[C@H](Cc4ccccc4)N3C2=O)C[C@@H]2c3cccc4[nH]cc(c34)C[C@H]21 | -11% (inactive) | –
9 | NCCCNCCSP(=O)(O)O | 0.588% [at 9.58 µM] (inactive) | –
10 | C[n+]1cc2c3c(ccc2c2ccc4cc5c(cc4c21)OCO5)OCO3 | – | 2.57 µM (active)
11 | C[C@]12CC[C@@H]3c4ccc(O)cc4C[C@@H](CCCCCCCCCS(=O)CCCC(F)(F)C(F)(F)F)[C@H]3[C@@H]1CC[C@@H]2O (stereo partly specified) | -23.3% (inactive) | –
12 | CN/C(=C\[N+](=O)[O-])NCCSCc1ccc(CN(C)C)o1 | 3.86% (inactive) | –

tested on: not listed separately; assay: qHTS of pediatric cancer cell lines to identify multiple opportunities for drug repurposing: Confirmatory screen for SK-N-SH cells (AID 1347129); conditions: SK-N-SH neuroblastoma cell viability; series mostly up to 46.1 µM; activity change, negative = cytotoxic: at the top concentration;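 further: cells exposed to compound for 48 h before viability read; nearly all actives have a fitted effect of over 60% in size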;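 on activity change, negative = cytotoxic: plate controls were DMSO for no effect and bortezomib control for full effect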
In short: as §1

Row | Compound | activity change, negative = cytotoxic | Potency
13 | NCCCNCCSP(=O)(O)O | -2.99% [at 9.52 µM] (inactive) | –
14 | C[n+]1cc2c3c(ccc2c2ccc4cc5c(cc4c21)OCO5)OCO3 | – | 1.44 µM (active)
15 | C[C@]12C=CC(=O)C=C1CC[C@H]1[C@@H]3C[C@@H](O)[C@](O)(C(=O)CO)[C@@]3(C)C[C@H](O)[C@@]12F | -13.4% (inactive) | –
16 | Nc1nc(N)c2nc(-c3ccccc3)c(N)nc2n1 | -4.13% (inactive) | –
17 | C[C@]12CC[C@@H]3c4ccc(O)cc4C[C@@H](CCCCCCCCCS(=O)CCCC(F)(F)C(F)(F)F)[C@H]3[C@@H]1CC[C@@H]2O (stereo partly specified) | 8.54% (inactive) | –
18 | CN/C(=C\[N+](=O)[O-])NCCSCc1ccc(CN(C)C)o1 | 1.91% (inactive) | –

biological target: N-terminal Xaa-Pro-Lys N-methyltransferase 1 (Homo sapiens) (UniProt Q9BV86); assay: qHTS Assay for Inhibitors of N-terminal methyltransferase 1 (NTMT1): LOPAC validation of the NTMT1 SAHH-coupled ThioGlo3 Assay (AID 1347143); conditions: recombinant NTMT1, SAHH-coupled ThioGlo3 fluorescence; series mostly up to 114 µM; activity change, negative = inhibition: at the top concentration; further: nearly all actives have a fitted effect of over 70% in size; on activity change, negative = inhibition: on the % scale 0 is the no-effect control and ±100 the full control effect
In short: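 Fluorescence read-out (excitation 340nm, emission 450nm) of SAH-derived thiol, measured via SAHH coupling and ThioGlo3, taken immediately and after a 30 min room-temperature reaction, then normalized to the background read. Enzyme: NTMT1 at 125nM; cofactor SAM 100uM in the added reagent.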

N-terminal Xaa-Pro-Lys N-methyltransferase 1 (Homo sapiens), sequence (Q9BV86 whole entry, looked up): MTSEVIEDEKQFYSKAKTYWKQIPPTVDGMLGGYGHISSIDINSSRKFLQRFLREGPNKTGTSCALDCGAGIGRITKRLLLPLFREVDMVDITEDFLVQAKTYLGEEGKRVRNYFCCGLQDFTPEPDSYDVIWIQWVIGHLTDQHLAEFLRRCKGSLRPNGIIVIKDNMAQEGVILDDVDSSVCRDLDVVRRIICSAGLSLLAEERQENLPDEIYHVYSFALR

Row | Compound | Potency | activity change, negative = inhibition
19 | CN(C)CCCN1c2ccccc2Sc2ccccc21 | 44.7 µM (active) | –
20 | CC(=O)Oc1cc(C(C)C)c(OCCN(C)C)cc1C | – | -11.9% (inactive)
21 | CCN(Cc1ccncc1)C(=O)C(CO)c1ccccc1 (stereo unspecified) | – | -9.29% (inactive)
22 | CC(C)NNC(=O)c1ccncc1 | – | -25.9% (inactive)
23 | Brc1c(NC2=NCCN2)ccc2nccnc12 | 50.1 µM (active) | –
24 | CC(C)(Oc1ccc(CCNC(=O)c2ccc(Cl)cc2)cc1)C(=O)O | – | -17.7% (inactive)
25 | OC(CCN1CCCCC1)(c1ccccc1)C1CCCCC1 (stereo unspecified) | – | -12.7% (inactive)
26 | Cc1ccc(/C(=C\CN2CCCC2)c2ccccn2)cc1 | – | -25% (inactive)
27 | NC(N)=N/N=C/c1c(Cl)cccc1Cl | – | -18% (inactive)
28 | CN(C)CCN(Cc1cccs1)c1ccccn1 | – | -11.2% (inactive)
29 | CN1C[C@H](C(=O)N[C@]2(C)O[C@@]3(O)[C@@H]4CCCN4C(=O)[C@H](Cc4ccccc4)N3C2=O)C[C@@H]2c3cccc4[nH]cc(c34)C[C@H]21 | – | -17.9% (inactive)
30 | O=C(O)CP(=O)(O)O | – | -23.3% (inactive)
31 | NCCCNCCSP(=O)(O)O | – | -7.05% (inactive)
32 | NC(Cc1ccc(Cl)cc1)C(=O)O (stereo unspecified) | – | -16.2% (inactive)
33 | CCCCCN(CCCCC)C(=O)C(CCC(=O)O)NC(=O)c1ccc(Cl)c(Cl)c1 (stereo unspecified) | – | -0.612% (inactive)
34 | O=C(CCNNC(=O)c1ccncc1)NCc1ccccc1 | – | -13% (inactive)
35 | CCOC(=O)c1cnc2c(cnn2CC)c1NN=C(C)C | 56.2 µM (active) | –

Row | Compound | Potency | activity change, negative = inhibition
36 | CN(C(=O)CCCOc1ccc2[nH]c(=O)ccc2c1)C1CCCCC1 | 79.4 µM (active) | –
37 | CCOC(=O)C1=C(C)NC(C)=C(C(=O)OC)C1c1cccc(Cl)c1Cl (stereo unspecified) | 56.2 µM (active) | –
38 | C(=C\c1ccccc1)/CN1CCN(C(c2ccccc2)c2ccccc2)CC1 | – | -6.07% (inactive)
39 | CCN(CC)CCNC(=O)c1cc(S(C)(=O)=O)ccc1OC | – | -7.87% (inactive)
40 | CC(=O)[C@@]1(O)CC[C@H]2[C@@H]3CCC4=CC(=O)CC[C@]4(C)[C@H]3CC[C@@]21C | – | -13.2% (inactive)
41 | C[n+]1cc2c3c(ccc2c2ccc4cc5c(cc4c21)OCO5)OCO3 | 44.7 µM (active) | –
42 | C[N+](C)(C)CCOC(N)=O | – | -6.03% (inactive)
43 | COc1ccc(CCN(C)CCCC(C#N)(c2cc(OC)c(OC)c(OC)c2)C(C)C)cc1OC (stereo unspecified) | – | -15.9% (inactive)
44 | C[C@]12C=CC(=O)C=C1CC[C@H]1[C@@H]3C[C@@H](O)[C@](O)(C(=O)CO)[C@@]3(C)C[C@H](O)[C@@]12F | – | -14.6% (inactive)
45 | COC(=O)[C@H]1[C@H]2C[C@@H]3c4[nH]c5cc(OC)ccc5c4CCN3C[C@H]2C[C@@H](OC(=O)c2cc(OC)c(OC)c(OC)c2)[C@@H]1OC | 56.2 µM (active) | –
46 | CC(C)COCC(CN(Cc1ccccc1)c1ccccc1)N1CCCC1 (stereo unspecified) | 50.1 µM (active) | –
47 | C[C@H](CS)C(=O)N1CCC[C@H]1C(=O)O | – | 548% (inactive)
48 | C[C@]12CC[C@@H]3c4ccc(O)cc4C[C@@H](CCCCCCCCCS(=O)CCCC(F)(F)C(F)(F)F)[C@H]3[C@@H]1CC[C@@H]2O (stereo partly specified) | – | 16.9% (inactive)
49 | CCCOc1ccccc1-c1nc2n[nH]nc2c(=O)[nH]1 | – | -18.9% (inactive)
50 | COC(=O)C1=C(C)NC(C)=C(C(=O)OCCN(C)Cc2ccccc2)C1c1cccc([N+](=O)[O-])c1 (stereo unspecified) | – | -20.2% (inactive)
51 | O=C(O)CN(CCN(CC(=O)O)CC(=O)O)CCN(CC(=O)O)CC(=O)O | – | -5.85% (inactive)
